D1 antagonist: Antagonist of Human D 1 Dopamine Receptor: qHTS | HEK293 TREx D1 cells, calcium flux, dopamine EC80; hits give low values | activity change, negative = inhibition, % at 10 µM | 360,000 compounds, 3.2% hits | AID 504652, 2011; in the data active = activity change below about -30%
Target sequence (P21728 whole entry, looked up): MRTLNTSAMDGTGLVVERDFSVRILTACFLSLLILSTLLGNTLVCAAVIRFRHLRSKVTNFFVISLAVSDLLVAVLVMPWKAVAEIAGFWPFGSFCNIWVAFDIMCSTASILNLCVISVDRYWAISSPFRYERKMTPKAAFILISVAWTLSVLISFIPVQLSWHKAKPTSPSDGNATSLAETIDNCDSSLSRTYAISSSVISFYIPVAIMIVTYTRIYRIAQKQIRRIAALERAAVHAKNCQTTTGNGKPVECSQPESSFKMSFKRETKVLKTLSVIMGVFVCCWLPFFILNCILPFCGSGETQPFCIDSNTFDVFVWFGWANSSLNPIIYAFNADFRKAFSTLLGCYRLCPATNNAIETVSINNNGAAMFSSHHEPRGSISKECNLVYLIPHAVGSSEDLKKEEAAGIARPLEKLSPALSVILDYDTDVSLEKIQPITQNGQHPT
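Using tetracycline-induced force-coupled D1 Hek293 cells and a calcium dye, signals were followed for 180 s after compound, then for 180 s after EC80 dopamine, to detect inhibitors.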
D1 agonist: Allosteric Agonists of the Human D1 Dopamine Receptor: qHTS; D(1A) dopamine receptor (Homo sapiens), P21728; HEK293 T-REx D1 cells, calcium flux, agonist mode; activation, % at 2 µM; 360,000 compounds, 1% hits; AID 504660, 2011
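Inducible HEK293 T-REx D1 cells, force-coupled to calcium signalling, were plated at 4000 cells/well with tetracycline and held overnight at 30 C. After no-wash calcium dye loading, compound-evoked calcium rise over 180 s flagged agonists.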
TRHR PAM: qHTS for Small Molecule Agonists and Allosteric Enhancers of Human TRH Receptor: Primary Screen for Enhancers; AID 493056, 2011; 360,000 compounds, 0.66% hits; TRHR cells, fluo-8 calcium fluorescence, EC20 TRH enhancement; enhancement, % at 2 µM; in the data active = enhancement above about 30%
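TRHR-expressing cells loaded with fluo-8 calcium dye were read kinetically (ex 480/em 530) during compound addition, then stimulated with an EC20 of TRH (10 nM final). Enhancement of the Gq-mediated intracellular calcium response was scored.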
D1 potentiator: Potentiators of Human D1 Dopamine Receptor: qHTS | D(1A) dopamine receptor (Homo sapiens), P21728 | HEK293 TREx D1 cells, calcium flux, dopamine EC20 potentiation | potentiation, % at 10 µM | 360,000 compounds, 0.036% hits; in the data active = potentiation above about 30%
TRHR agonist: qHTS for Small Molecule Agonists and Allosteric Enhancers of Human TRH Receptor: Primary Screen for Agonists. Thyrotropin-releasing hormone receptor (Homo sapiens), P34981. TRHR cells, calcium flux fluo-8, FDSS agonist mode. activation, % at 2 µM. 360,000 compounds, 0.18% hits. AID 493084, 2011
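Fluo-8-loaded TRHR cells; 10 s baseline, compound added, kinetic Ca2+ fluorescence read 1/s, agonist mode.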
A number is an active result; n = inactive; x = no result given; ! = not active in a repeat. The list is not random: actives were taken first. Their share in the collection is about 4.7%. Cut-off read from the data, not from the text of the source, unless noted: active = activation above about 30%; inactive = the rest.

SMILES	D1 antagonist	D1 agonist	TRHR PAM	D1 potentiator	TRHR agonist
Cc1nc2ccc(S(=O)(=O)CCC(=O)Nc3ccc(C(C)C)cc3)cc2s1	-57	n	n	n	n
CCCNc1nc(N)nc(-c2cc(Cl)ccc2OC)n1	n	n	n	n	n
Cc1ccc(NC(=O)c2cccc(S(=O)(=O)N3CCc4ccccc4C3)c2)nc1	n	n	n	n	n
CCCCn1cc(S(=O)(=O)c2ccc(C)c(C)c2)c(=O)c2cc(F)c(N3CCN(C)CC3)cc21	n	n	n	n	n
CCCN(CCC)CCCNC(=O)C1CCN(c2nc3ccc(CC)cc3s2)CC1	-31	30	n	n	n
CCCCOc1ccc(S(=O)(=O)N2CCN(c3ccccc3OCC)CC2)cc1	n	n	32	n	n
COc1ccc(N2C(=O)C3CCCN3C2c2ccc(Cl)cc2)cc1 (configuration not stated)	n	n	n	n	n
N=c1n(CC(=O)c2ccc(Br)s2)c2ccccc2n1Cc1ccccc1	n	48.7	n	n	n
O=C(CCN1C(=O)/C(=C/C=C/c2ccccc2)SC1=S)Nc1ccccn1	n	n	39.4	n	n
CCOC(=O)N1CCN(c2nnnn2-c2ccccc2)CC1	n	n	n	n	n
CC1=C(C#N)C(NC(=O)c2cccc(Cl)c2)(C(F)(F)F)C(=O)N1 (configuration not stated)	-31!	n	n	n	n
CCCNC(=O)c1cnn2c(C(F)F)cc(-c3ccccc3)nc12	n	n	30	n	n
Cc1cccc(NC(=O)C2CCCN(S(=O)(=O)c3c(C)[nH]c(=O)[nH]c3=O)C2)c1C (configuration not stated)	n	n	n	n	n
Cc1ccn(C(=O)c2ccc(NC(=O)CC(C)C)cc2)n1	n	n	n	n	n
CCn1ncc(C2=NOC(C(=O)Nc3cccc(C(C)=O)c3)C2)c1C (configuration not stated)	-32	n	n	n	n
O=C(Nc1cc(Cl)ccc1Cl)c1ccc2c(c1)N(Cc1cccc(Cl)c1)C(=O)c1ccccc1S2=O (configuration not stated)	n	n	n	n	n
CCC1=Nc2cc(C(=O)NCc3ccccc3OC)ccc2Sc2ccc(Cl)cc21	n	n	n	n	n
COc1ccc(/C=N/NC(=O)CNS(=O)(=O)c2ccccc2)cc1	-38	n	n	n	n
O=C(C1CCN(CCCc2ccccc2)CC1)N(CCc1ccccc1)Cc1ccccc1	-44.7	n	n	n	n
O=C(N/N=C/c1cccnc1)c1cc(-c2ccccc2Cl)nc2ccccc12	-40	n	n	n	n
CCC(=O)N1c2ccc(S(=O)(=O)NCc3cccc(OC)c3)cc2CC1C (configuration not stated)	-76	n	n	n	n
CN(C)CCNc1nc2sc3c(c2c(=O)n1Cc1ccccc1)CCCCC3	n	65.2	n	n	n
CCOc1ccc(NC(=O)Cn2ncc3c2-c2cc(C)ccc2OC3)cc1	n	n	n	n	n
CCCC(=O)N(C1CC(C)C(C#N)(C#N)C1(C#N)C#N)N(C)C (configuration not stated)	-36	n	n	n	n
CCc1ccc(NC(=O)c2ccc(F)c(S(=O)(=O)N3CCN(c4ccc(OC)cc4)CC3)c2)cc1	-45.0	n	n	n	n
SMILES	D1 antagonist	D1 agonist	TRHR PAM	D1 potentiator	TRHR agonist
Cc1nn(CC(=O)N2CCCCC2)c(=O)c2cc3occc3n12	n	n	n	n	n
CCCCc1ccc(NC=C2C(=O)OC3(CCCCC3)OC2=O)cc1	x	n	n	n	n
Cc1nc2ccccc2c(=O)n1-c1ccc(NC(=O)C(F)(F)F)cc1	x	n	n	n	n
CN(c1cccc(NS(=O)(=O)c2ccccc2)c1)S(C)(=O)=O	-37	n	n	n	n
CCc1ccc(Sc2cc(C(=O)NCCCN3CCC(C)CC3)c3ccccc3n2)cc1	n	n	n	n	n
O=C(Nc1nccs1)c1ccc(CSc2ccccc2)o1	-40	n	n	n	n
CCCCOc1ccc(CNC(=O)CN2C(=O)CCn3nc(-c4cn(C)c5ccccc45)cc32)cc1	n	n	n	n	n
CC(=O)Nc1cccc(NC(=O)c2cc3c(=O)n4cccc(C)c4nc3n2C)c1	n	n	n	n	n
CCc1ccc(C2NC(=O)c3[nH]nc(-c4cccc(OC)c4)c32)cc1 (configuration not stated)	n	n	n	n	n
Clc1ccc(OCCCN2CCCCC2)c(Br)c1	-62	n	n	n	n
Cc1nc(N2CCCC2)c2c(C(=O)N3CCN(c4cc(Cl)ccc4C)CC3)c(C)oc2n1	n	n	n	n	n
CCOc1ccc(/C=C/C(=O)N(C)CC(=O)Nc2cccc(F)c2)cc1OCC	n	n	n	n	n
CN(C(=O)CC1C(=O)NCCN1Cc1ccc(F)c(F)c1)C1CCOCC1 (configuration not stated)	-42.3	n	n	n	n
CCCCCNS(=O)(=O)c1cc2c3c(c1)CCC(=O)N3CCC2	-30.3	n	n	n	n
Cc1ccc(S(=O)(=O)N2[C@@H](c3ccccc3F)C(C(=O)O)=CC[C@H]2c2ccc(Cl)c(Cl)c2)cc1	n	58	n	n	n
CC(C)c1ccccc1NC(=O)CN1C(=O)c2cccc3cccc1c23	n	n	n	n	n
COC(=O)c1n[nH]n(-c2ccccc2)c1=O	n	n	n	n	n
COc1ccccc1Cc1nc2ccccc2nc1SCC(=O)NCc1ccccc1Cl	n	n	n	n	n
CN1CCN(CCOCCOc2ccc(Br)cc2Cl)CC1	n	n	n	n	n
CCOc1ccc2[nH]c(=O)c(CN(Cc3cccs3)Cc3nnnn3C(C)(C)C)cc2c1	-30	n	n	n	n
CCCCCc1cc(=O)oc2c(C(CCN3CCCC3)c3cc(OC)c(OC)c(OC)c3)c(OC)cc(OC)c12 (configuration not stated)	-34	37	n	n	n
Cc1cc(NC(=O)C(C)Sc2nnc(NCc3ccco3)s2)no1 (configuration not stated)	n	n	n	n	n
CCOC(=O)N1CCC(N(CCCOC)C(=O)Nc2cccc(OC)c2)CC1	-31.4	n	n	n	n
CN(CC(=O)Nc1ccccc1Cl)C(=O)CCSc1ccc(F)cc1	n	n	n	n	n
O=C1/C(=C\c2ccc(O)cc2)SC(=S)N1/N=C/c1ccc(O)cc1	n	111	n	n	52
COc1cccc(CNS(=O)(=O)c2cc3c(cc2Cl)NC(=O)CO3)c1	n	n	n	n	n
Cc1nn(-c2ccccc2)c(OC(=O)C(C)(C)C)c1Sc1ccccc1	n	n	n	n	n
